Results taken from the supplement of paper PMC6555819.

Experiments:
Assay in all cases: PBM binding z-score (relative to random genomic background probes); higher = stronger binding; sequences stand for … in GC…GCGATTGACAGCGTAGAATGAAGG
[1] = tested on: RARb homodimer (NR concentration 270 nM)
Method in brief: (§1)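 Binding z-scores take random background probes as their reference. They come from custom Agilent 4×180K protein-binding microarrays incubated 1 h with ligand-free nuclear receptor dimers, with antibodies against each partner (one per run) detecting binding. Scanned fluorescence was regression-normalized.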

[2] = tested on: RARg:RXRa (NR concentration 270 nM, RXRa partner concentration 90 nM)
Method in brief: as §1

[3] = tested on: RARg homodimer (NR concentration 270 nM)
Method in brief: as §1

[4] = tested on: RXRa DBDmut IVT, anti-RXR (DBD mutation: RXRa K156A/R161A, NR concentration 90 nM)
Method in brief: as §1

[5] = tested on: RXRa homodimer (NR concentration 180 nM)
Method in brief: as §1

[6] = tested on: THRa:RXRa (NR concentration 90 nM, RXRa partner concentration 90 nM)
Method in brief: as §1

[7] = tested on: THRa homodimer (NR concentration 90 nM)
Method in brief: as §1

[8] = tested on: VDR:RXRa (NR concentration 270 nM, RXRa partner concentration 90 nM)
Method in brief: as §1

[9] = tested on: VDR homodimer (NR concentration 270 nM)
Method in brief: as §1

Sequence | PBM binding z-score [1] | PBM binding z-score [2] | PBM binding z-score [3] | PBM binding z-score [4] | PBM binding z-score [5] | PBM binding z-score [6] | PBM binding z-score [7] | PBM binding z-score [8] | PBM binding z-score [9]
CCGAGTAGGTTACGAGGGGGCATTCAGTGCGAAT | 2.12 | 3.18 | 2.54 | 1.15 | 2.18 | 3.83 | 0.272 | 5.35 | 3.79
TCGAGTAGGTTACCGGGGCATTCAGGGATGAAGA | 1.09 | 1.01 | 0.946 | -0.0634 | 0.997 | 2.25 | 0.104 | 0.816 | -0.232
TCTCGGAGGACACGAAGGTCAAAGCTTTCCAGAG | 4.15 | 4.3 | 4.3 | 1.15 | 3.26 | 3.4 | 1.44 | 3.87 | 2.67
ATCTGTAGGTTATCGGGTCATTCAGTTTGCGCAT | 3.19 | 3.59 | 2.78 | 1.68 | 3.48 | 3.36 | 3.04 | 5.17 | 3.95
CTATGTAGGTTAAGGGGGTCAGTCAGTTTGAAAG | 3.63 | 4.2 | 3.72 | 1.75 | 4.08 | 3.17 | 1.89 | 6.49 | 3.99
CCTACTGGGCCAAAAATGTCATTGATGCCGATAA | -0.0192 | -0.247 | 0.087 | -0.297 | -0.234 | -0.288 | -0.816 | 0.0323 | -0.383
CGAACTAGATCAAAGGACAGTGAAAGGCGACGTA | 0.779 | 0.0763 | 0.823 | -0.208 | -0.0824 | 0.0238 | -0.506 | -0.333 | 0.0452
CTATGCAGGTTAAGGGGGTCATTCAGTTTGAAAG | 3.8 | 5.13 | 4.11 | 2.38 | 6.2 | 3.91 | 2.28 | 7.5 | 5.99
CGTCCAAGGGCAGCAGGTCAGTGAAAGCGACGTG | 2.99 | 2.31 | 2.9 | 0.247 | 0.676 | 1.28 | -0.115 | 0.17 | 0.0968
ATATGTAGTTTAGGGTCATTCAGAAAGTAGGGAA | 3.24 | 4.01 | 2.73 | 2.93 | 5.24 | 4.29 | 3.64 | 4.64 | 4.3
CGTCCAAGGTCAGAGAGGTCAGTGACTGCCGAGT | 5.15 | 6.31 | 6.93 | 3.54 | 5.25 | 4.26 | 2.58 | 7.27 | 5.42
TAGCCTAGGTCACGGGCCAGTATACCACGCGAAC | 3.83 | 5.12 | 5.43 | 0.27 | 4.73 | 3.83 | 1.84 | 2.94 | 0.425
TAGCCAAGGTCAGATCGGGCCAGTATACGCTATA | 3.41 | 4.59 | 5.1 | 1.75 | 3.58 | 4.32 | 1.09 | 3.07 | 1.11
AGTCAAAGTTCAGGACGAGGTAAAGTAAAGCACG | 3.05 | 4.76 | 4.51 | 3.04 | 3.22 | 3.78 | 1.51 | 3.01 | 2.35
GCTGCTAGGTAAGGTTGGTCAGCTAACGGGTACG | 0.738 | -0.277 | -0.313 | -0.185 | -0.296 | 0.277 | -0.184 | -0.447 | -0.0228
CTATGTAGTTTAAGGGGGTCATTCAGTTTGAAAG | 3.89 | 4.53 | 3.58 | 3.27 | 5.05 | 3.79 | 2.91 | 6.94 | 7.03
TTACAAAGGTGAAAGGTCGTTGATGCACGCCTTG | 3.48 | 5.85 | 3.31 | 1.05 | 7.68 | 3.11 | 0.398 | 4.35 | 1.64
ATCGGAAGGTCGAGGTGAGTATAGAGAAAGGGAA | 2.14 | 2.38 | 2.75 | 0.14 | 2.25 | 2.28 | 0.964 | 1.31 | 0.543
CCTACTGGGGCAAAGGTCATTGATTCCAATGCTC | 4.6 | 6.11 | 4.61 | 0.782 | 6.93 | 3.66 | 0.71 | 4.96 | 1.92
CGAACTAGGTGACCAGGACAGTGAAGAGGTTGGA | 1.03 | 0.633 | 0.705 | -0.229 | 0.65 | 1.36 | 0.885 | 0.673 | -0.155
CTCGAAAGGTCGAGCTCAGGTGAGTATACCAAAC | 2.85 | 4.89 | 4.58 | 1.39 | 4.04 | 4.03 | 0.791 | 2.71 | 0.31
CGTCAAAGTTCATGGTAACGTAACAGAAAGCAGC | 4.04 | 5.3 | 5.92 | 4.79 | 4.53 | 1.98 | -0.212 | 4.33 | 4.64
TCGAGTAGGTTCCGGGGGCATTCAGGGATGAAGA | 1.25 | 1.57 | 1.13 | 1.02 | 1.33 | 3.53 | 1.08 | 2.54 | 3.01
TCGAGTCGGTTACGGGGGCATTCAGGGATGAAGA | 1.57 | 2.4 | 1.77 | 1.16 | 1.5 | 3.45 | 0.955 | 2.73 | 2.23
